Compounds with a hit are over-represented: about 6.8% of the library has one in this group of screens.
T cruzi growth-1 – blocks T. cruzi growth in NIH3T3 culture; T. cruzi beta-gal in NIH3T3, GalScreen luminescence, 90 h; inhibition, % at 8.34 µM; 5.9% of 77,000 active; AID 624255;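 active = mean inhibition above about 93%, with at least 55% of replicates each passing it, limit read from the data, passing the limit was not always enough; inconclusive = only one of those two conditions holds; inactive = neither condition holds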
C diff HTS – inhibitors of Clostridium difficile growth | Clostridium difficile clinical isolate growth, OD600, 24 h; active compounds read low | growth activity, negative = inhibition, % at 16 µg/mL (by protocol) | 0.25% of 86,000 active | AID 1259249;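 active = mean growth activity at or below -80% and every replicate also at or below -80%; inconclusive = mean at or below -80% but some replicate above -80%; inactive = mean growth activity above -80%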;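 also: 0% = DMSO wells and -100% = levofloxacin 16 µg/mL wells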
Pf Dd2 inh – P. falciparum Dd2 growth inhibition; SYBR Green, 72 h; active compounds read low; activity change, % at 10 µM; 2.3% of 94,000 active; AID 1159554; in the data active = activity change below about -80%; inconclusive = no clear call, values can overlap the other calls
T cruzi growth-2 – blocks T. cruzi growth in NIH3T3 host cells; shares compounds with T cruzi growth-1; 72% of 5,600 active; T. cruzi beta-gal in NIH3T3, GalScreen luminescence, 90 h; inhibition, % at 8.35 µM;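 active = mean replicate inhibition above about 95% and at least 55% of replicates individually reaching it, limit read from the data; inconclusive = only one of the two criteria is met; inactive = neither criterion is met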
T cruzi growth-3 – inhibitors of T. cruzi proliferation; shares compounds with T cruzi growth-1; T. cruzi beta-gal in NIH3T3, GalScreen luminescence, 90 h; inhibition, % at 2.09 µM; 21% of 5,600 active; AID 651740;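 active = mean inhibition above about 95%, with at least 55% of replicates also reaching it, limit read from the data; inconclusive = meets just one of the two conditions; inactive = meets neither condition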;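 also: plate controls were neutral control median for no effect and positive control median for full effect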
NIH3T3 tox – cytotoxicity in mouse NIH/3T3 fibroblasts; NIH/3T3 viability, CellTiter-Glo ATP luminescence, 90 h; shares compounds with T cruzi growth-1; 14% of 5,600 active; AID 651742; cytotoxicity (signal decrease), % at 8.35 µM;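 active = mean signal decrease across replicates above about 35% based on untreated-well scatter, with enough replicates individually passing, limit read from the data; inconclusive = no rule stated though some were filed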;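 also: 0% = median of neutral control wells and 100% = median of positive control wells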
3T3 cytotox 2 – cytotoxicity in mouse NIH/3T3 fibroblasts. shares compounds with T cruzi growth-1. NIH/3T3 viability, CellTiter-Glo ATP luminescence, 90 h. inhibition, % at 24.9 µM. 56% of 5,600 active. AID 651744;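 active = mean loss of cell viability signal at or above a set limit, and enough replicates individually reaching it; inconclusive = meets only the mean limit or only the replicate share; inactive = meets neither condition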;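 also: 0% = median of neutral control wells and 100% = median of positive control wells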
* = called active by the depositor; ? = inconclusive; . = no result shown.

SMILES	T cruzi growth-1	C diff HTS	Pf Dd2 inh	T cruzi growth-2	T cruzi growth-3	NIH3T3 tox	3T3 cytotox 2
CNC[C@@H]1OCc2cn(nn2)CCCC(=O)N([C@@H](C)CO)C[C@@H]1C	4	2	-12	.	.	.	.
N#C[C@H]1[C@@H](c2ccc(C3=CCCCC3)cc2)[C@H](CO)N1S(=O)(=O)c1cccc(F)c1	100*	1	-18	100*	64	45*	103*
C[C@@H]1CN([C@H](C)CO)C(=O)c2cc(C#Cc3ccccc3)cnc2O[C@H]1CN(C)S(=O)(=O)c1ccccc1F	?	-2	-55	105*	70	24	46*
CN1C(=O)c2cc(NC(=O)c3cccs3)ccc2OC[C@H]2O[C@H](CC(=O)NCC(F)(F)F)CC[C@@H]21	65	-3	3	.	.	.	.
CN1C(=O)c2cc(NC(=O)c3ccc(F)c(F)c3)ccc2OC[C@H]2O[C@H](CC(=O)N[C@@H]3CCN(Cc4ccccc4)C3)CC[C@@H]21	93	4	.	.	.	.	.
COc1ccc(NC(=O)Nc2cccc3c2O[C@H](CN(C)Cc2ccc(C(=O)O)cc2)[C@H](C)CN([C@@H](C)CO)C3=O)cc1	2	0	15	.	.	.	.
Cc1noc(C)c1S(=O)(=O)Nc1ccc2c(c1)C(=O)N([C@@H](C)CO)C[C@H](C)[C@H](CN(C)C(=O)NC1CCCCC1)OCCCC[C@H](C)O2	13	1	-44	.	.	.	.
Cc1ccc(S(=O)(=O)Nc2cccc3c2O[C@@H](CN(C)Cc2ccc(C(=O)Nc4ccccc4N)cc2)[C@H](C)CN([C@@H](C)CO)C3=O)cc1	.	6	-72	.	.	.	.
O=S(=O)(Cc1ccccc1)N1CCCCN2[C@H](C1)[C@H](c1ccc(-c3cncnc3)cc1)[C@@H]2CO	33	1	-26	.	.	.	.
OC[C@@H]1[C@H](c2ccc(C#CC3(O)CCCC3)cc2)[C@@H]2CN(Cc3cccnc3)CCCCN12	101*	0	-4	107*	91	19	23
COc1ccc(S(=O)(=O)Nc2ccc3c(c2)C(=O)N([C@H](C)CO)C[C@H](C)[C@@H](CN(C)CC2CCCCC2)OCCCC[C@H](C)O3)cc1	?	-4	-30	104*	67	19	82*
C[C@H](CO)N1C[C@H](C)[C@@H](CN(C)C(=O)CN(C)C)Oc2ncc(-c3ccc(C#N)cc3)cc2C1=O	21	-2	23	.	.	.	.
C[C@H](CO)N1C[C@H](C)[C@H](CN(C)S(=O)(=O)c2cccc(F)c2)Oc2ncc(C#CC3CCCC3)cc2C1=O	100	-5	-41	.	.	.	.
C[C@@H]1CN([C@H](C)CO)C(=O)c2cc(NS(=O)(=O)c3ccc(Cl)cc3)ccc2O[C@H]1CN(C)CC1CC1	-19	3	11	.	.	.	.
CN(C)C(=O)[C@@H]1[C@@H](CO)[C@@H]2Cn3c(ccc(C4=CCCCC4)c3=O)[C@@H]2N1C(=O)c1ccccc1F	-21	-2	4	.	.	.	.
CC(C)CC#Cc1ccc2c(c1)O[C@@H](CN(C)C(=O)Cc1ccccc1)[C@@H](C)CN([C@@H](C)CO)S2(=O)=O	126*	20	-42	103*	69	0	104*
O=C(c1ccc(F)cc1)N1CCCCN2[C@@H](CO)[C@H](c3ccc(-c4ccc(F)cc4)cc3)[C@@H]2C1	104*	56	2	89	19	44*	106*
CC(C)CC#Cc1cnc2c(c1)C(=O)N([C@@H](C)CO)C[C@@H](C)[C@H](CN(C)Cc1cccc(F)c1)O2	103*	-1	-58	104*	83	27	107*
C[C@@H](O)C#Cc1cnc2c(c1)C(=O)N([C@@H](C)CO)C[C@H](C)[C@H](CN(C)C(=O)c1ccccc1)O2	92	-1	38	.	.	.	.
N#C[C@H]1[C@@H](c2ccc(C3=CCCCC3)cc2)[C@@H](CO)N1S(=O)(=O)c1cccc(F)c1	105*	3	-15	101*	86	45*	65*
Cc1ccccc1-c1ccc([C@@H]2[C@H](CO)N3CCCCN(C(=O)NC4CCCC4)C[C@@H]23)cc1	118*	40	-32	106*	90	25	105*
CNC[C@H]1Oc2ccc(NC(=O)NC3CCCCC3)cc2CC(=O)N([C@H](C)CO)C[C@@H]1C	5	1	34	.	.	.	.
COc1ccc(CN(C)C[C@H]2Oc3c(NS(=O)(=O)c4ccc(F)cc4)cccc3C(=O)N([C@@H](C)CO)C[C@H]2C)cc1	-9	-1	0	.	.	.	.
CCC(=O)N1CC2(C1)CN(S(C)(=O)=O)[C@@H](CO)c1[nH]c3cc(OC)ccc3c12	.	4	40	.	.	.	.
C[C@@H]1CCCCO[C@@H](CN(C)C(=O)c2ccccc2)[C@H](C)CN([C@H](C)CO)C(=O)c2cc(NC(=O)Nc3ccc(C(F)(F)F)cc3)ccc2O1	?	-7	-57	103*	117*	-7	9
SMILES	T cruzi growth-1	C diff HTS	Pf Dd2 inh	T cruzi growth-2	T cruzi growth-3	NIH3T3 tox	3T3 cytotox 2
N#C[C@@H]1[C@@H](c2ccc(-c3cccc(F)c3)cc2)[C@@H](CO)N1C(=O)NC1CCCC1	91	-1	-20	.	.	.	.
O=C(C[C@@H]1CC[C@H]2[C@@H](COC[C@@H](O)CN2C(=O)c2ccncc2)O1)NCc1ccc(-c2ccccc2)cc1	117*	5	-23	12	15	1	19
COc1ccc(-c2ccc([C@H]3[C@H](C#N)N(C(=O)C4CCCC4)[C@H]3CO)cc2)cc1	100*	2	-26	91	52	17	20
Cc1ccccc1S(=O)(=O)N1C[C@H](O)COC[C@@H]2O[C@@H](CC(=O)N3CCN(C)CC3)CC[C@H]21	1	0	.	.	.	.	.
O=C(C[C@@H]1CC[C@@H]2[C@H](COC[C@@H](O)CN2C(=O)Nc2ccc(Cl)c(Cl)c2)O1)NCc1ccc(F)cc1	95	-16	-10	.	.	.	.
O=S(=O)(c1ccc(F)cc1)N1CCCCN2[C@H](CO)[C@H](c3ccc(C4=CCCCC4)cc3)[C@@H]2C1	73	1	-27	.	.	.	.
CC=Cc1ccc2n(c1=O)C[C@@H]1[C@@H](CO)[C@H](C(=O)NCCN3CCCC3)N(C(=O)NC(C)C)[C@H]21 (mixture of isomers)	27	-5	.	.	.	.	.
O=C(C[C@H]1CC[C@@H]2[C@H](COC[C@@H](O)CN2C(=O)Nc2ccc(Cl)c(Cl)c2)O1)NCc1ccc(Cl)c(Cl)c1	98*	.	-1	88	102*	32	106*
C[C@H]1CN([C@@H](C)CO)C(=O)Cc2cc(NC(=O)Nc3cccc4ccccc34)ccc2O[C@H]1CN(C)S(=O)(=O)c1ccccc1	54	2	-35	.	.	.	.
COCC#Cc1ccc2c(c1)O[C@H](CN(C)Cc1ccccn1)[C@@H](C)CN([C@@H](C)CO)S2(=O)=O	57	-2	-30	.	.	.	.
Cc1cccc(-c2ccc([C@H]3[C@H](CO)N4C(=O)CN(C(=O)c5cccnc5)C[C@@H]34)cc2)c1	.	1	13	.	.	.	.
C[C@@H]1CN([C@@H](C)CO)C(=O)c2cc(NS(=O)(=O)c3cccs3)ccc2O[C@@H]1CN(C)Cc1ccc(-c2ccccc2)cc1	85	28	7	.	.	.	.
